The list is not random: actives were taken first. Their share in the collection is about 4.5%.
FXN GAA850 act: increases GAA850 frataxin promoter reporter activity; HEK293 lucGAA850 FXN promoter luciferase reporter, 24 h; percent of 10 µM SAHA response; activation, % at 6 µM; hit rate 0.56% among 360,000; AID 540364;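 active means activation above the average of all compounds screened plus 3 SD, cutoff fixed separately per campaign, cut at about 7.5% in these data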;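 further: 0% = DMSO wells and 100% = 10 µM SAHA wells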
hcDAF12 agonist: activators of H. contortus DAF-12 nuclear receptor | HEK293 hcDAF-12 lit1-tk-luc reporter, luminescence; 0% DMSO, 100% Δ7-dafachronic acid | hit rate 1.4% among 370,000 | AID 652067 | activation, % at 6.8 µM;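 active means activation above the mean of all tested compounds plus 3 SD, cut at about 5.5% in these data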;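 further: 100% = response to 3 µM Δ7-dafachronic acid high control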
DAX1 inh-1: inhibitors of DAX1 repression of SF-1 activated StAR promoter | HEK293T StAR-luciferase reporter, SF-1/DAX-1 repression relief | inhibition, % at 6.8 µM | hit rate 1.1% among 370,000;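 active means inhibition above the mean over all tested compounds plus 3 SD, cut at about 3.6% in these data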;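 further: 0% = DAX-1 cells with DMSO and 100% = cells lacking DAX-1 with DMSO; higher inhibition means more luminescence from relief of DAX-1 repression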
hgDAF-12 ag: activates the H. glycines DAF-12 receptor ligand-binding domain | HEK293 GAL4-hgDAF12 UAS-luciferase reporter, agonist luminescence; normalized to butyrate control | activation, % at 6.8 µM | hit rate 1.8% among 370,000;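 active means activation above a cutoff set at the mean of all screened compounds plus 3 SD, cut at about 10% in these data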;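 further: 0% = DMSO wells and 100% = sodium butyrate wells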
ssDAF-12 act: activators of S. stercoralis DAF-12 nuclear receptor; HEK293 ssDAF-12/GRIP1 lit1-tk-luc reporter, luminescence; % of 3 µM dafachronic acid response; activation, % at 6.8 µM; hit rate 1% among 370,000; AID 652126;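 active means activation above the mean over all tested compounds plus 3 SD, cut at about 0.9% in these data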;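 further: 0% = DMSO-only wells and 100% = 3 µM delta7-dafachronic acid wells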
DAX1 inh-2: inhibitors of human orphan nuclear receptor DAX1 (NR0B1). inhibition, % at 6.75 µM. hit rate 0.99% among 340,000. HEK293 Gal4-DAX1 luciferase reporter, luminescence;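 active means inhibition above the mean over all tested compounds plus 3 SD, cut at about 4.2% in these data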;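 further: 0% = DAX1-transfected cells with DMSO and 100% = empty-vector control cells with DMSO; inhibition shows as a rise in luminescence from relieved DAX1 repression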
Target sequence (P51843 207-470 limits assumed): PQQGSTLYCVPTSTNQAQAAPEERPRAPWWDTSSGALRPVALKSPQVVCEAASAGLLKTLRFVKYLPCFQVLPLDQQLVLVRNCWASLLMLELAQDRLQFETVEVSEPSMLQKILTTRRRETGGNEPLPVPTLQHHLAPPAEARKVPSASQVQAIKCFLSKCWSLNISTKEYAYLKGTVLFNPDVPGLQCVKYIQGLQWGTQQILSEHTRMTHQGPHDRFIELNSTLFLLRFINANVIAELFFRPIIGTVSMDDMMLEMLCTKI
DAX1 inh confirm: confirmation of human DAX1 (NR0B1) inhibitors. shares compounds with DAX1 inh-1. HEK293T StAR-promoter luciferase reporter, SF-1/DAX-1 repression. inhibition, % at 6.8 µM. hit rate 87% among 2,400. AID 652134;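 active means inhibition above the average of every tested compound plus 3 SD, cut at about 3.8% in these data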;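 further: 0% = DAX-1 cells with DMSO and 100% = no DAX-1 control cells with DMSO; active compounds raise luminescence by relieving repression of the StAR reporter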
SF1 AF2mut Luc: counter-screen for DAX1 inhibitors: nonselective inhibitors with SF-1 AF2 mutant. shares compounds with DAX1 inh-1. HEK293 StAR-luciferase, luminescence. inhibition, % at 6.8 µM. hit rate 78% among 2,400;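 active means inhibition above the mean of all tested compounds plus 3 SD, cut at about 3% in these data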;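 further: 0% = DAX-1 transfected cells with DMSO and 100% = cells without DAX-1 with DMSO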
LXR ag: LXR-beta agonism as hcDAF-12 counter-screen; HEK293 Gal4-LXR tk-luc reporter, luminescence, 24 h; normalized: DMSO 0%, positive control 100%; activation, % at 6.8 µM; shares compounds with hcDAF12 agonist; 3,400 tested, under 10 active;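 active means mean percent activation of the reporter above a cutoff set as the average over tested compounds plus their standard deviation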
hcDAF12 conf: confirmation of H. contortus DAF-12 agonists. hit rate 61% among 3,400. HEK293 hcDAF-12 lit1-tk-luc reporter, luminescence; % of Δ7-dafachronic acid response. activation, % at 6.8 µM. shares compounds with hcDAF12 agonist;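 active means mean activation across triplicate tests above the threshold derived from the earlier primary screen, cut at about 5.5% in these data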;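 further: 0% = DMSO only wells and 100% = 3 µM Δ7-dafachronic acid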
hgDAF12 conf: confirmation of H. glycines DAF-12 agonists; shares compounds with hgDAF-12 ag; hit rate 80% among 3,300; HEK293 GAL4-hgDAF12 luciferase reporter, agonist mode; percent of butyrate response; activation, % at 6.8 µM;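 active means mean activation over triplicate wells above the hit cutoff derived from the earlier primary screen, cut at about 11% in these data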;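 further: 0% = DMSO low control and 100% = 2 mM sodium butyrate high control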
LXR ag 2: activates human LXR-beta, counter-screen for DAF-12 agonists | shares compounds with hgDAF-12 ag | HEK293 Gal4-LXR luciferase reporter, 24 h | activation, % at 6.8 µM | 3,300 tested, under 10 active;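 active means mean activation of the triplicate above a set limit carried over from the primary screen, none filed active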
Numbers without * were called inactive; . = no result given.

SMILES | FXN GAA850 act | hcDAF12 agonist | DAX1 inh-1 | hgDAF-12 ag | ssDAF-12 act | DAX1 inh-2 | DAX1 inh confirm | SF1 AF2mut Luc | hgDAF12 conf | LXR ag 2 | others
COc1ccccc1C(=O)Nc1nnc(-c2ccco2)s1 | 5.7 | 15.3* | 8.4* | 18.8* | 2.0* | 4.5* | 11.9* | 9.0* | 21.3* | 1.1 | LXR ag=1.5;hcDAF12 conf=14.1*
C/C(=N\NC(=O)c1cccs1)c1cccnc1 | 4.5 | 8.4* | 5.5* | 24.6* | 0.6 | 2.7 | 0.8 | -0.1 | 8.4 | 0.3 | LXR ag=0.2;hcDAF12 conf=1.4
CCOc1ccc2nc(NC(=O)Nc3cccs3)sc2c1 | 2.1 | 7.9* | 9.2* | 26.8* | 0.7 | 2.8 | 18.6* | 12.8* | 26.8* | 1.2 | LXR ag=1.8;hcDAF12 conf=4.6
Cc1c(C(=O)N2c3ccccc3CC2C)oc2ccccc12 (configuration not stated) | 2.3 | 11.3* | 5.3* | 18.0* | 2.3* | 3.4 | 8.8* | 6.1* | 20.2* | 0.7 | LXR ag=1.2;hcDAF12 conf=16.7*
COc1cccc(N/C=C/C(=O)c2ccc(Cl)cc2)c1 | 1.7 | 7.1* | 6.1* | 19.9* | 0.8 | 1.8 | 17.2* | 6.6* | 22.3* | 1.4 | LXR ag=2.2;hcDAF12 conf=8.7*
O=C(Nc1ccc(Cl)cc1)C1CCCN1S(=O)(=O)c1cccc2cccnc12 (configuration not stated) | . | -2.7 | -1.9 | -0.8 | -1.8 | . | . | . | . | .
CC(C)c1onc(C(=O)Nc2cccc(Cl)c2)c1[N+](=O)[O-] | -0.1 | -1.3 | -0.5 | -0.1 | -1.8 | 0.0 | . | . | . | .
O=C(Nc1ccccc1F)NC1CCCCCCC1 | 2.7 | 2.6 | 4.5* | 13.4* | 0.4 | 1.9 | 7.2* | 4.1* | 9.9 | 0.4
O=c1c2c3c(sc2nc2n1CCCCC2)CCC3 | 3.3 | 0.7 | -0.4 | 3.1 | -0.9 | -0.3 | . | . | . | .
CSc1ccc(/C=C/C(=O)Nc2ccccc2)cc1 | -0.3 | 10.7* | 14.4* | 13.7* | 0.6 | -2.6 | 6.8* | 4.3* | 15.9* | 1.3 | LXR ag=1.6;hcDAF12 conf=7.4*
COc1cc(Cl)ccc1OCc1cc(C(=O)N2CCCCCC2)no1 | 0.3 | 1.3 | 0.2 | 2.8 | -0.4 | 1.0 | . | . | . | .
CC(C)c1ccc(/C=C/C(=O)Nc2nncs2)cc1 | 6.7 | 12.8* | 5.5* | 18.9* | 0.7 | -0.3 | 13.8* | 4.8* | 18.4* | 1.4 | LXR ag=2.2;hcDAF12 conf=6.3*
CC(=O)c1sc(NC(=O)c2cccc(C)c2)nc1C | 2.7 | 5.4 | 4.6* | 19.7* | 0.3 | 7.0* | 5.9* | 5.4* | 15.2* | 0.9
COc1cccc2sc3ccc(C#CC4(N)CCCCC4)cc3c(=O)c12 | 1.9 | 0.4 | 0.2 | 2.2 | -0.5 | 1.6 | . | . | . | .
CC1CN(c2ccnc3cc(Cl)ccc23)CCN1C(=O)c1ccc(Cl)cc1 (configuration not stated) | . | -4.9 | . | -6.1 | -2.3 | . | . | . | . | .
COC(=O)C[C@@H]1CC[C@@H]2[C@@H](COc3ccc(NC(=O)Nc4ccc(F)cc4)cc3C(=O)N2C)O1 | . | 0.6 | -1.2 | 0.7 | -0.2 | . | . | . | . | .
C/C(=N\Nc1cccc2cccnc12)c1ccc[nH]1 | 5.7 | 10.1* | 7.5* | 20.5* | 1.3* | 1.9 | 14.0* | 5.2* | 17.6* | 0.8 | LXR ag=1.3;hcDAF12 conf=9.9*
